Experiment [1] can be described thus: qHTS assay to identify small molecule agonists of the vitamin D receptor (VDR) signaling pathway - cell viability counter screen (AID 743224). Further: nearly all actives have a fitted effect of over 50% in size. Further: potency means the concentration at half of the fitted maximal effect. The method in brief:
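Counter screen for cytotoxicity: VDR-bla cells at 2,000 cells/well, 16 h compound exposure, then CellTiter-Glo luminescence after the beta-lactamase measurement.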
For orientation: Quantitative high-throughput screening tests each substance at several concentrations.

The nature of experiment [2]: qHTS assay to identify small molecule agonists of the NFkB signaling pathway (AID 1159509; active means well fitted curve in the direction sought with a large enough effect in the signal ratio in the repeat runs, not every such curve was filed as active; the % refers to the signal ratio; further: series mostly up to about 61 µM). In outline: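 Agonist activity was read as beta-lactamase-driven FRET change (460 and 530 nm emission, 405 nm excitation) following 1.5 hr substrate loading at room temperature. Beforehand, ME-180 NFkB-bla reporter cells were treated with compounds for 5 hr at 37 C.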
Experiment [3] is described as follows: qHTS assay to identify small molecule agonists of the endoplasmic reticulum stress response signaling pathway (AID 1159516; active means well fitted activation curve with a large enough effect in the signal ratio in the repeat runs, not every such curve was filed as active; the % refers to the signal ratio). In outline: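 For this screen, HeLa cells stably carrying beta-lactamase under the ER stress response element received test compounds, positive controls or DMSO for 5 hr at 37 C; B/G FRET substrate was then added and dual-wavelength emission recorded.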

Experiment [4] can be described thus: qHTS assay to identify small molecule agonists of the endoplasmic reticulum stress response signaling pathway - cell viability counter screen (AID 1159517; calls by dose curve; further: series mostly up to about 61 µM; nearly all actives have a fitted effect of over 50% in size). In outline: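 Cpd-treated ESRE-bla HeLa (5 hr, 37 C) → LiveBLAzer 2 hr RT → CellTiter-Glo 30 min RT → luminescence.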
Experiment [5] can be described thus: qHTS assay to identify small molecule antagonists of the retinoid-related orphan receptor gamma (ROR-gamma) signaling pathway - cell viability counter screen (AID 1159520). Further: nearly all actives have a fitted effect of over 50% in size. Further: potency means the concentration at half of the fitted maximal effect. In outline: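 Tet-on ROR gamma CHO cells (1,000/well) were plated 4 hr, given compounds in DMSO for 2 hr at 37 C, then induced with 1 uM final doxycycline for 16 hr. Viability was read as ATP by CellTiter-Glo luminescence after 30 min.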

Experiment [6] deals with Nuclear receptor ROR-gamma (Homo sapiens) (UniProt P51449). Briefly: qHTS assay to identify small molecule antagonists of the retinoid-related orphan receptor gamma (ROR-gamma) signaling pathway (AID 1159521; further: nearly all actives have a fitted effect of over 50% in size; further: potency means the concentration at half of the fitted maximal effect). In outline: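 CHO cells expressing RORγ under a TET-on promoter, luciferase under RORE control. Dox 1 uM final, 16 h; compounds added 2 h prior. Luminescence decrease measured.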

Experiment [7] can be described thus: qHTS assay to identify small molecule agonists of the AP-1 signaling pathway - cell viability counter screen (AID 1159525; calls by dose curve; further: nearly all actives have a fitted effect of over 55% in size; further: potency means the concentration at half of the fitted maximal effect). In outline: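 Each titration point was normalised to DMSO and tetra n-octyl ammonium bromide controls. The read was Cell Titer Glo luminescence after 30 min at RT, following 5 h compound exposure of ME-180 AP-1-bla cells at 37 °C.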
Experiment [8] is described as follows: qHTS assay to identify small molecule antagonists of the retinoid acid receptor (RAR) signaling pathway - cell viability counter screen (AID 1159551). Further: nearly all actives have a fitted effect of over 35% in size. In outline:
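Measured by luminescent ATP detection, viability reflects C3RL4 cells treated 6 h at 37 C with test chemicals in the presence of 1 uM (final) retinol.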

Experiment [9] in a line: qHTS assay to identify small molecule antagonists of the retinoic acid receptor (RAR) signaling pathway (AID 1159552; further: nearly all actives have a fitted effect of over 50% in size). The method in brief: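 Readout: luciferase luminescence, 30 min post-reagent at RT. Setup: C3RL4 RARE reporter cells, compounds plus retinol 1 uM final, 6 hr incubation at 37 C and 5% CO2.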
Experiment [10] in a line: qHTS assay to identify small molecule agonists of the retinoic acid receptor (RAR) signaling pathway (AID 1159553). Further: potency means the concentration at half of the fitted maximal effect. The method in brief: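 6 hr compound exposure (DMSO vehicle) of overnight-plated C3RL4 RARE-luc cells at 37 C; luminescence quantified after 30 min RT with luciferase reagent.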
A short description of experiment [11]: qHTS assay to identify small molecule antagonists of the vitamin D receptor (VDR) signaling pathway - cell viability counter screen (AID 743225). Further: nearly all actives have a fitted effect of over 50% in size. In outline:
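Luminescent cell viability (CellTiter-Glo) in VDR-bla HEK 293T cells after 16 h compound exposure at 37C in the presence of 3 nM final 1-alpha,25-dihydroxy vitamin D3.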

The nature of experiment [12]: qHTS assay to identify small molecule agonists of the AP-1 signaling pathway (AID 1159526; calls by dose curve).
The nature of experiment [13]: qHTS assay to identify small molecule agonists of the RXR signaling pathway - cell viability counter screen (AID 1159529). Further: nearly all actives have a fitted effect of over 50% in size. Further: potency means the concentration at half of the fitted maximal effect. In outline: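 Same-well viability check after the LiveBLAzer FRET read: CellTiter-Glo added, luminescence measured after 30 min at room temperature. Reporter HEK 293T cells had been treated with compounds for 16 hr following a 5 hr preincubation.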

Experiment [14] has as its target Retinoic acid receptor RXR-alpha (Homo sapiens) (UniProt P19793). In words: qHTS assay to identify small molecule agonists of the RXR signaling pathway (AID 1159527; calls by dose curve; further: nearly all actives have a fitted effect of over 35% in size). In outline: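 Beta-lactamase reporter assay, agonist format. Engineered HEK 293T line, charcoal-stripped FBS at 2%, overnight (16 hr) exposure, fluorescence at 460 and 530 nm after 405 nm excitation.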

This passage reports Potency and outcome results from PubChem BioAssay (Tox21).

Results filed as inconclusive are left out. The source made the active and inactive calls. Unless noted, the call rests on the fitted dose curve; in most records, active means well fitted curve in the direction sought with a large enough effect in the repeat runs; inconclusive means weak or mixed curves; inactive means no such curve, though single readings can be large; an effect the other way counts as inactive or inconclusive.

Sequence of Retinoic acid receptor RXR-alpha (Homo sapiens) (P19793 whole entry, looked up): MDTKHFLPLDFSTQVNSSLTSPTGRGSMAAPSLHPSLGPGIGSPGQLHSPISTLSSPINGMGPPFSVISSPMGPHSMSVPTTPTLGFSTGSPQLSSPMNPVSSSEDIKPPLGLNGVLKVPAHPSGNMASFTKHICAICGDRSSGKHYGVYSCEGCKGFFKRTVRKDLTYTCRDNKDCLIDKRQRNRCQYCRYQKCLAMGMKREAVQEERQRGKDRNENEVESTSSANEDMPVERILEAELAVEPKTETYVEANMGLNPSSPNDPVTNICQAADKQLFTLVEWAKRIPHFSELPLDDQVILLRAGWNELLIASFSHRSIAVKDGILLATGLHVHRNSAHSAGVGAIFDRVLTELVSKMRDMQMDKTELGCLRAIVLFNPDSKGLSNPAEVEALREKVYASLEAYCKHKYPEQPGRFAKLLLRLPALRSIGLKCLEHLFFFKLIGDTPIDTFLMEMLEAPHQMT

`c1cc[c]([Hg][c]2ccccc2)cc1`: the Potency in [1] is 49 µM (active); in [5], 27.3 µM (active); in [6], 19.3 µM (active); in experiment [10], 8.63 µM (active). For the same compound, the outcome in experiment [2] and in experiment [3] was inactive. Also, the Potency entry in [4], in experiment [7], in experiment [8] and in experiment [9] was “inactive” each time.
As to `CN1CCN(C(=O)O[C@H]2c3nccnc3C(=O)N2c2ccc(Cl)cn2)CC1`, the Potency entry in experiment [1], in experiment [4], in experiment [5], in [6], in [13] and in experiment [8] was “inactive” throughout. Further, the Potency result in experiment [9] and in [10] was “inactive” throughout. Further, the result in experiment [11], in experiment [2], in [3] and in experiment [12] was inactive.
With `CNNC`, the Potency result in experiment [1], in experiment [4], in experiment [5], in experiment [6], in experiment [7] and in experiment [14] was “inactive” throughout. Moreover, the Potency entry in [13], in [8] and in [10] was “inactive” each time. The compound was called inactive in experiment [11], in experiment [2] and in [3].
For the compound `c1coc(-c2nc3ccccc3[nH]2)c1`, the Potency entry in experiment [1], in [5], in experiment [7], in [14], in [13] and in experiment [8] was “inactive” each time. Moreover, the Potency entry in experiment [9] is “inactive”. Further, the compound was called inactive in experiment [2], in experiment [3] and in experiment [12]. The Potency in experiment [10] was 3.86 µM (active).
Turning to `OC(c1ccc(F)cc1)(c1cncnc1)c1ccccc1Cl` (configuration not stated), the Potency result in experiment [1], in experiment [4], in experiment [5], in experiment [14], in [13] and in experiment [8] was “inactive” in each case. Moreover, the Potency result in experiment [9] and in experiment [10] was “inactive” each time. Besides, the outcome in [11], in experiment [2], in [3] and in [12] was inactive.
`CCC/C(=N\OCC)C1=C(O)CC(CC(C)SCC)CC1=O` (configuration not stated): the result in [11], in [2], in experiment [3] and in [12] was inactive. The Potency result in experiment [4], in experiment [5], in experiment [6], in experiment [7], in [13] and in experiment [8] was “inactive” each time. Also, in [9], the Potency result was “inactive”.
For the compound `N#CC(CCc1ccc(Cl)cc1)(Cn1cncn1)c1ccccc1` (configuration not stated), the Potency entry in [1], in [4] and in experiment [10] was “inactive” each time. In addition, the compound was called inactive in experiment [2] and in [3]. Moreover, the Potency is 54.5 µM (active) in experiment [5], 27.3 µM (active) in experiment [6], 54.9 µM (active) in experiment [7] and 24.5 µM (active) in experiment [13].
Consider `C=CC1CC=CCC1` (configuration not stated), for which the Potency result in [1], in [5], in experiment [7], in experiment [14], in experiment [13] and in experiment [8] was “inactive” in each case. Further, the Potency result in experiment [10] was “inactive”. In addition, the result in [2], in experiment [3] and in [12] was inactive.
As for `CNC(=O)Oc1ccccc1C1OCCO1`, the compound was classed as inactive in experiment [2], in [3] and in experiment [12]. Also, the Potency entry in experiment [4], in [5], in [7], in experiment [14], in [13] and in experiment [8] was “inactive” each time. Further, the Potency entry in experiment [9] and in experiment [10] was “inactive” throughout.
For `CC(=O)CCc1ccc2c(c1)OCO2`, the outcome in experiment [11], in experiment [2], in experiment [3] and in [12] was inactive. Moreover, the Potency entry in experiment [4], in experiment [5], in [6], in experiment [7], in experiment [13] and in [8] was “inactive” in each case. Besides, the Potency entry in [9] and in experiment [10] was “inactive” throughout.
As to `O=[N+]([O-])c1ccc(CBr)cc1`, the Potency result in experiment [1], in experiment [5], in [6], in experiment [7], in [13] and in [8] was “inactive” in each case. For the same compound, the Potency result in experiment [10] was “inactive”. The outcome in experiment [11], in experiment [2], in experiment [3] and in experiment [12] was inactive.
With `CCC(=O)c1ccccc1`, the Potency result in [1], in experiment [5], in [6], in [14], in experiment [13] and in [8] was “inactive” in each case. The compound was classed as inactive in experiment [11], in experiment [2], in experiment [3] and in [12].
In the case of `NC(=S)C(N)=S`, the compound was called inactive in experiment [11], in [2], in experiment [3] and in experiment [12]. Also, the Potency entry in [5], in [6], in experiment [7], in experiment [13], in experiment [8] and in [9] was “inactive” each time. The Potency entry in [10] is “inactive”.
As to `CNCC(=O)c1ccc(O)c(O)c1`, the Potency entry in experiment [1], in experiment [4], in [5], in [7], in experiment [14] and in experiment [13] was “inactive” each time. The Potency result in [8] is “inactive”. Also, the result in experiment [11], in experiment [2], in experiment [3] and in experiment [12] was inactive.
Turning to `ClCCCN1CCN(c2cccc(Cl)c2)CC1`, the Potency result in [1], in [4], in [5], in experiment [6], in [7] and in experiment [14] was “inactive” in each case. For the same compound, the Potency entry in [13], in [8], in experiment [9] and in experiment [10] was “inactive” in each case. The call in [2] and in experiment [3] was inactive.
As for `C[C@]12CC[C@H]3[C@@H](CCC4=CC(=O)CC[C@@]43C)[C@@H]1CC[C@@H]2C(=O)O`, the Potency result in experiment [1], in experiment [4], in [5], in [6], in [13] and in experiment [8] was “inactive” throughout. The Potency result in [9] and in [10] was “inactive” in each case. Further, the compound was classed as inactive in experiment [11], in experiment [2], in [3] and in experiment [12].
